Peg3 imprint: induces erasure of genomic imprints in mouse ES cells | mouse ES Peg3-LacZ reporter, beta-gal luminescence, 40 h | Potency, µM (series often up to 60.7 µM), most hits filed as activators | hit rate 0.02% among 110,000
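Imprint erasure is scored as LacZ activity from the silenced maternal Peg3 allele in feeder-free female ES cells cultured 40 h with LIF. Luminescence is normalized to in-plate negative controls and fitted to the Hill equation.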
p53ts 32C kill: p53ts cell cytotoxicity, permissive temperature | AID 924 | hit rate 0.93% among 130,000 | H1299-p53A138V at 32C, ATP luminescence viability, 24 h | Potency, µM (doses to about 46.1 µM), hits mostly cytotoxic; further: nearly all actives have a fitted effect of over 55% in size
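H1299-p53 A138V cells (temperature-sensitive p53) exposed 24 h to up to 46 uM compound at 32C, where p53 is wild-type in conformation. Viability read as ATP luminescence and normalised to DMSO and 100 uM tamoxifen. AC50 fitted with the Hill equation.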
CRE Fsk mod: modulators of forskolin-stimulated CRE signaling in CHO cells | hit rate 2.5% among 71,000 | Potency, µM (doses to about 38.2 µM), actives largely listed as activators | CHO CRE-bla reporter (cAMP response element driving beta-lactamase), forskolin EC10, beta-lactamase ratio; active means well fitted activation curve with a large enough effect in the signal ratio, with a control signal flat, not every such curve was filed as active; inconclusive means small, poorly fitted or top-dose-only effect, or effect the other way, or a change in a side signal; the % refers to the signal ratio
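Cells were plated overnight at 37 °C, exposed to compound titrations plus EC10 NKH 477 for 3 h, then given CCF4 dye for 2 h at room temperature. Blue/green (460/530 nm) ratio was converted to %Activity and AC50 values calculated.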
IkB sig inh: inhibitors of IkB signaling in ABC-DLBCL cells; AID 445; Potency, µM (titrated, usually from 57.1 µM); ABC-DLBCL IkBa-CBG/CBR dual luciferase ratio, 4 h; response scale: scaled: untreated 0%, proteasome inhibitor 100%; hit rate 0.04% among 110,000; active means well fitted curve in the direction sought with a large enough effect in the signal ratio, not every such curve was filed as active; inconclusive means small, poorly fitted or top-dose-only effect, or a change in a side signal; the % refers to the signal ratio;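 further: the direction sought is a rising ratio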
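Curves were fitted separately to fusion (green), unfused (red) and ratio luminescence, then classed by r2, magnitude and activity. Cells: OCI-Ly3, 4 h compound plus doxycycline at 37C; 10 uM MG-132 defined full response.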
p53ts 39C kill: p53ts cell cytotoxicity, nonpermissive temperature; H1299-p53A138V viability at 39C, ATP luminescence, 24 h; Potency, µM (titrated, usually from 46.1 µM), actives largely listed as cytotoxic; hit rate 1.5% among 130,000; further: nearly all actives have a fitted effect of over 55% in size
A number is an active result; [ ] = remark or other dose. Sampled rows, rich in hits. Any-hit rate of the full collection: about 3%. Unless noted, the call rests on the fitted dose curve; in most records, active means well fitted curve in the direction sought with a large enough effect; inconclusive means small, poorly fitted or top-dose-only effect, or another doubt; inactive means no such curve, though single readings can be large; an effect the other way counts as inactive or inconclusive.

What do the screens show for `Cc1ccc2nc(-c3ccc(NC(=O)C(F)(F)F)cc3)sc2c1`?
Peg3 imprint: inactive[10.9 µM]; p53ts 32C kill: 3.2µM; IkB sig inh: inactive; p53ts 39C kill: 1.6µM

What do the screens show for `CCn1c2ccccc2c2nnc(SCc3ccc(C(=O)OC)o3)nc21`?
Peg3 imprint: inactive; p53ts 32C kill: inactive; CRE Fsk mod: 2µM; IkB sig inh: inconclusive; p53ts 39C kill: inactive

Results for Cc1cccc(N(C)C(=O)C(Cc2ccccc2)NS(=O)(=O)c2cccc3nsnc23)c1 (centres undefined) ?
Peg3 imprint: inactive[10.9 µM]; p53ts 32C kill: inactive; IkB sig inh: inactive; p53ts 39C kill: inactive

How did OC[C@@H]1O[C@@H](n2cnc3c(NCCc4ccccc4)ncnc32)[C@@H](O)[C@H]1O do in these assays?
CRE Fsk mod: inactive; IkB sig inh: inconclusive

Results for COc1ccccc1N1CCN(c2ncnc3c2nnn3C)CC1 ?
Peg3 imprint: inactive[10.9 µM]; p53ts 32C kill: inactive; IkB sig inh: inactive; p53ts 39C kill: inactive

What do the screens show for `COc1ccc(C)cc1S(=O)(=O)Nc1cccc(-c2ccc(N3CCC(C)CC3)nn2)c1`?
Peg3 imprint: inactive[10.9 µM]; p53ts 32C kill: inactive; IkB sig inh: inconclusive; p53ts 39C kill: inconclusive

What do the screens show for `COc1ccc(-c2cn3cccnc3n2)cc1NC(=O)Nc1cc(C)ccc1C`?
Peg3 imprint: inactive[10.9 µM]; p53ts 32C kill: 15.8µM; IkB sig inh: inconclusive; p53ts 39C kill: inconclusive

How did Cc1c(C(=O)NCc2ccccc2)sc2nc[nH]c(=O)c12 do in these assays?
Peg3 imprint: inactive[10.9 µM]; p53ts 32C kill: inactive; IkB sig inh: inactive; p53ts 39C kill: inactive

What do the screens show for `CCn1c(=O)c(C(=O)NCc2ccccn2)c(O)c2ccccc21`?
Peg3 imprint: inactive; p53ts 32C kill: inactive; CRE Fsk mod: 7.9µM; IkB sig inh: inconclusive; p53ts 39C kill: inactive

What do the screens show for `COc1ccc(C(=O)Nc2cccc(C)c2)cc1`?
Peg3 imprint: inactive; p53ts 32C kill: 6.3µM; CRE Fsk mod: inconclusive; IkB sig inh: inconclusive; p53ts 39C kill: 5µM

Results for COc1ccc(C(=O)Nc2cc(OC)ccc2OC)cc1 ?
Peg3 imprint: inactive; p53ts 32C kill: inconclusive; CRE Fsk mod: inactive; IkB sig inh: inconclusive; p53ts 39C kill: inconclusive

Results for CC(=O)O[C@H]1C(=O)[C@]2(C)[C@H]([C@H](OC(=O)c3ccccc3)[C@@]3(O)C[C@H](OC(=O)[C@@H](O)[C@@H](NC(=O)c4ccccc4)c4ccccc4)C(C)=C1C3(C)C)[C@]1(OC(C)=O)CO[C@@H]1C[C@@H]2O ?
CRE Fsk mod: inconclusive; IkB sig inh: inactive[11.4 µM]

What do the screens show for `CCCc1ccc2c(N)c(C#N)sc2n1`?
Peg3 imprint: inactive; p53ts 32C kill: inactive; CRE Fsk mod: 10µM; IkB sig inh: inactive; p53ts 39C kill: inactive

How did Cc1ccc(-c2cc3nc(C)cc(NCc4ccco4)n3n2)cc1 do in these assays?
Peg3 imprint: inactive; p53ts 32C kill: inconclusive; CRE Fsk mod: 13µM; IkB sig inh: inconclusive; p53ts 39C kill: inconclusive

How did CC1CCN(c2nc3ccc(C(=O)O)cc3s2)CC1 do in these assays?
p53ts 32C kill: 10µM; p53ts 39C kill: inconclusive

How did N#CC1=C(N)C(C#N)(C#N)[C@H](c2ccoc2)[C@H]2CN(Cc3ccccc3)CC=C12 do in these assays?
Peg3 imprint: inactive; p53ts 32C kill: inactive; CRE Fsk mod: 10µM; IkB sig inh: inactive; p53ts 39C kill: inactive

How did COc1ccc(NC(=O)CSc2nc3nc(C)cc(C)n3n2)cc1OC do in these assays?
Peg3 imprint: inactive[10.9 µM]; p53ts 32C kill: inactive; IkB sig inh: inactive; p53ts 39C kill: inactive

What do the screens show for `NC(=O)c1cnn2c(C(F)(F)F)cc(-c3ccccc3)nc12`?
Peg3 imprint: inactive; p53ts 32C kill: inactive; CRE Fsk mod: inconclusive; IkB sig inh: inactive; p53ts 39C kill: inactive

What do the screens show for `Cc1cccc(-n2ncc3c(NC4CCCC4)ncnc32)c1`?
Peg3 imprint: inactive[10.9 µM]; p53ts 32C kill: 13µM; IkB sig inh: inconclusive; p53ts 39C kill: 7.9µM

Assay outcomes (PubChem)
